Publication PMC7862700, “An all-to-all approach to the identification of sequence-specific readers for epigenetic DNA modifications on cytosine”

Legend:
Assay in all cases: DAPPL (digital affinity profiling via proximity ligation, sequencing); 10 mM Tris-HCl pH 7.5, 50 mM NaCl, 1 mM DTT, 4% glycerol, room temperature, 30 min; GST-TFs on glutathione beads, 16-mer random dsDNA library, 0.1% formaldehyde crosslink after washing; high values mean tight binding
ELK1 = biological target: T1, ELK1 (Homo sapiens, UniProt P19419 1-428); conditions: protein: recombinant; tags: N-terminal GST; dsDNA, one strand shown
T1 sequence: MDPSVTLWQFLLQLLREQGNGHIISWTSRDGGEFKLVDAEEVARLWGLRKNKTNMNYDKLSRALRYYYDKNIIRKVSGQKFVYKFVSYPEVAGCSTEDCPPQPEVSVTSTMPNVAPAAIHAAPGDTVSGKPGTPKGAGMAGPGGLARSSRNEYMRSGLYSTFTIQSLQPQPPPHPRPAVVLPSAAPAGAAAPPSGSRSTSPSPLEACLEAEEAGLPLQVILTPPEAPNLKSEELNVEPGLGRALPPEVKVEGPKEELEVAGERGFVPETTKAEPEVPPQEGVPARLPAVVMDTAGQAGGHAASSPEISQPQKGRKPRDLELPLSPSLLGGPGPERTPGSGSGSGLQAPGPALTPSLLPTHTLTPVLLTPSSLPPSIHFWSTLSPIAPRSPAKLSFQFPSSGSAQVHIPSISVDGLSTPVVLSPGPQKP
Summary of the method: (§1)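 In yeast, human transcription factors were expressed with a GST fusion, then pulled down on glutathione beads and given DNA barcodes. Pooled with a tag-only sample, they were exposed to 200 nmole of a 16-mer random double-stranded DNA library (Tris/NaCl/DTT/glycerol buffer, room temperature, 30 min), washed, crosslinked with 0.1% formaldehyde, proximity-ligated using BsaI/T4 ligase for 1 h at 37 °C, PCR-amplified and read on an Illumina NextSeq500. Each hexamer's frequency of reads for a factor, divided by the matching frequency for the tag-only sample, gives the binding signal.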

GABPA = biological target: T2, GABPA (Homo sapiens, UniProt Q06546 1-454); conditions: protein: recombinant; tags: N-terminal GST; dsDNA, one strand shown
T2 sequence: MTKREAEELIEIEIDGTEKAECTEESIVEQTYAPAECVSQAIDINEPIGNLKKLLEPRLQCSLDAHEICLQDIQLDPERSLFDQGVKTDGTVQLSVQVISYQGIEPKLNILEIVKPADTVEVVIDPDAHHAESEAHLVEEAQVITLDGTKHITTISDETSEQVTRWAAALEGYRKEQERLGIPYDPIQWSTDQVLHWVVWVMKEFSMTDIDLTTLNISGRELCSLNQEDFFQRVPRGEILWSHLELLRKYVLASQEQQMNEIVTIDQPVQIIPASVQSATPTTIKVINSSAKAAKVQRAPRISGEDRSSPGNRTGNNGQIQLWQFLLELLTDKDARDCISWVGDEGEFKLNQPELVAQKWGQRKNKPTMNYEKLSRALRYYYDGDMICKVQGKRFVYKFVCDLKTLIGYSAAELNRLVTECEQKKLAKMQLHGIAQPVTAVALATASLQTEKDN
Summary of the method: as §1

ELF1 = ELF1 (Homo sapiens, UniProt P32519 1-619); conditions: protein: recombinant; tags: N-terminal GST; dsDNA, one strand shown
Summary of the method: as §1

EHF = biological target: T3, EHF (Homo sapiens, UniProt Q9NZC4 1-300); conditions: protein: recombinant; tags: N-terminal GST; dsDNA, one strand shown
T3 sequence: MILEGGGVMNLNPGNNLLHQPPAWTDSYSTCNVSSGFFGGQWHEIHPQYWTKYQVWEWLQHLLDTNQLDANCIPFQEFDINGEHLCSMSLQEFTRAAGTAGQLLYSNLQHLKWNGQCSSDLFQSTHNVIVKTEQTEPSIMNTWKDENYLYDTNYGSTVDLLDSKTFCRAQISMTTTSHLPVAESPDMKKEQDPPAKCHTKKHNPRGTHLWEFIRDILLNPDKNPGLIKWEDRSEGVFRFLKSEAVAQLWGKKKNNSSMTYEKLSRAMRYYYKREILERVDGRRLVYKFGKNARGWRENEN
Summary of the method: as §1

FEV = biological target: T4, FEV (Homo sapiens, UniProt Q99581 1-238); conditions: protein: recombinant; tags: N-terminal GST; dsDNA, one strand shown
T4 sequence: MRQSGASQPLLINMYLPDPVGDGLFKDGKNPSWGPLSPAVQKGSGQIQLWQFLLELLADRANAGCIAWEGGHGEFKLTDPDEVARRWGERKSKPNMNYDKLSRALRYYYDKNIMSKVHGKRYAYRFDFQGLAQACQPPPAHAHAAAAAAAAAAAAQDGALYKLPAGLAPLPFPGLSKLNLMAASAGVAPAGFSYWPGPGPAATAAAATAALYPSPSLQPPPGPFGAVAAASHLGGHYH
Summary of the method: as §1

HSF1 = HSF1 (Homo sapiens, UniProt Q00613 1-529); conditions: protein: recombinant; tags: N-terminal GST; chain copies: 3; dsDNA, one strand shown
Summary of the method: as §1

SPIC = biological target: T5, SPIC (Homo sapiens, UniProt Q8N5J4 1-248); conditions: protein: recombinant; tags: N-terminal GST; dsDNA, one strand shown
T5 sequence: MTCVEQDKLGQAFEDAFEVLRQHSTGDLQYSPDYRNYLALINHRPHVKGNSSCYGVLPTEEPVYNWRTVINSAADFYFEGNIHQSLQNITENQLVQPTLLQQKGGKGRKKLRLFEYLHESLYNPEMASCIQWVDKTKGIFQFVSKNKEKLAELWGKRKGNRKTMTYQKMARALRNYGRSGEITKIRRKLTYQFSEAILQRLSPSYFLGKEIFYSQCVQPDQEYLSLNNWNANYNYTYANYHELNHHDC
Summary of the method: as §1

ELF4 = ELF4 (Homo sapiens, UniProt Q99607 1-663); conditions: protein: recombinant; tags: N-terminal GST; dsDNA, one strand shown
Summary of the method: as §1

ETV2 = biological target: T6, ETV2 (Homo sapiens, UniProt O00321 1-342); conditions: protein: recombinant; tags: N-terminal GST; dsDNA, one strand shown
T6 sequence: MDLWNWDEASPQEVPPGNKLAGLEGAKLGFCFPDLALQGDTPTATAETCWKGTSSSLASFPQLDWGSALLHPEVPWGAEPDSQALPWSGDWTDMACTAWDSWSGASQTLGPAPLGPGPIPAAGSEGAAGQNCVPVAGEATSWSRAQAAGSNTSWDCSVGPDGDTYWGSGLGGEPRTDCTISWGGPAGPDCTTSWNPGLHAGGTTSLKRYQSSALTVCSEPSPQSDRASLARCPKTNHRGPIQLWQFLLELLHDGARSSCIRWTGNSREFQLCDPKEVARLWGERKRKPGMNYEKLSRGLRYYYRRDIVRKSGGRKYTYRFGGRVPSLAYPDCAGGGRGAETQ
Summary of the method: as §1

ELF3 = biological target: T7, ELF3 (Homo sapiens, UniProt P78545 1-371); conditions: protein: recombinant; tags: N-terminal GST; dsDNA, one strand shown
T7 sequence: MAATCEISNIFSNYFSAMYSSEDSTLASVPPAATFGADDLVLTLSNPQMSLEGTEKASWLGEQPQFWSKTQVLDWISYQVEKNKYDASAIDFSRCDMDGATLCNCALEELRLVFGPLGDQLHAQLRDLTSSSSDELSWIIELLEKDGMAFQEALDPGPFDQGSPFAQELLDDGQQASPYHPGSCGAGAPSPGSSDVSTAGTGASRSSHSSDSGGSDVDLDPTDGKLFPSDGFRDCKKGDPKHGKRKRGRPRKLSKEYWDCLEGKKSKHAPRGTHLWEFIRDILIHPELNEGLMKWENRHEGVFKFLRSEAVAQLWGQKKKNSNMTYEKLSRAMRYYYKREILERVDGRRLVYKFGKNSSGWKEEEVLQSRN
Summary of the method: as §1

ETV1 = ETV1 (Homo sapiens, UniProt P50549 1-477); conditions: protein: recombinant; tags: N-terminal GST; dsDNA, one strand shown
Summary of the method: as §1

ETV3 = biological target: T8, ETV3 (Homo sapiens, UniProt P41162-2 1-143); conditions: protein: recombinant; tags: N-terminal GST; dsDNA, one strand shown
T8 sequence: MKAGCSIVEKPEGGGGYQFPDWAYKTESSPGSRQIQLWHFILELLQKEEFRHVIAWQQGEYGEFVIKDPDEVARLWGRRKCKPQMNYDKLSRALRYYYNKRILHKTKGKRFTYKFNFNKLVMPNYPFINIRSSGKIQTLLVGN
Summary of the method: as §1

ETV1, sequence (P50549 whole entry): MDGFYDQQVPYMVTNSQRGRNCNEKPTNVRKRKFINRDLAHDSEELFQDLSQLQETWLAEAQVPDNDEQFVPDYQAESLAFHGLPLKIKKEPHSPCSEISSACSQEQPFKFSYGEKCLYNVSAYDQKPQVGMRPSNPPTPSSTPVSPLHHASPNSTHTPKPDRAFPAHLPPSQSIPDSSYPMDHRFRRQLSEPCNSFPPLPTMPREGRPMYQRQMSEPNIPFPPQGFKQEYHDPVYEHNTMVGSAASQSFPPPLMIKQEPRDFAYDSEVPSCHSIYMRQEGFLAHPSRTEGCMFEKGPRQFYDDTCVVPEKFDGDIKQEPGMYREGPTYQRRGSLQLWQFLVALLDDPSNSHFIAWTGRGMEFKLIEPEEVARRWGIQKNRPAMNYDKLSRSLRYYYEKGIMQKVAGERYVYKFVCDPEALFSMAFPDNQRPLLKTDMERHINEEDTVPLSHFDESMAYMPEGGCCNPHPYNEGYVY
ELF1, sequence (P32519 whole entry): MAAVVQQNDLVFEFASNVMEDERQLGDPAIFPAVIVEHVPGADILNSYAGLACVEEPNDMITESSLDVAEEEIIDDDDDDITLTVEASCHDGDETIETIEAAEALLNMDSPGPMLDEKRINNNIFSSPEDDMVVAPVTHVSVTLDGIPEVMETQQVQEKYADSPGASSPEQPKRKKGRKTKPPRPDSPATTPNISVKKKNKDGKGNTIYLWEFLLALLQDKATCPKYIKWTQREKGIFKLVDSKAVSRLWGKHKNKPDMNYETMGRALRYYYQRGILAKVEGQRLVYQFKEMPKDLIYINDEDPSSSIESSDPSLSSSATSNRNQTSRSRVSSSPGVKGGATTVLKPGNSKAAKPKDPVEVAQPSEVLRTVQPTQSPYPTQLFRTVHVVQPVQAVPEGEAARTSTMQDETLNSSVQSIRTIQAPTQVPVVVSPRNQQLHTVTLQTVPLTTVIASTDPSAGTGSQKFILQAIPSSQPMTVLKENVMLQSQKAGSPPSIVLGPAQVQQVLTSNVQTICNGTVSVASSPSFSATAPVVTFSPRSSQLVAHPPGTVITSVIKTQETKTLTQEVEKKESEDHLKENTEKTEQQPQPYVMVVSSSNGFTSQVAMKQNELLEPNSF
HSF1, sequence (Q00613 whole entry): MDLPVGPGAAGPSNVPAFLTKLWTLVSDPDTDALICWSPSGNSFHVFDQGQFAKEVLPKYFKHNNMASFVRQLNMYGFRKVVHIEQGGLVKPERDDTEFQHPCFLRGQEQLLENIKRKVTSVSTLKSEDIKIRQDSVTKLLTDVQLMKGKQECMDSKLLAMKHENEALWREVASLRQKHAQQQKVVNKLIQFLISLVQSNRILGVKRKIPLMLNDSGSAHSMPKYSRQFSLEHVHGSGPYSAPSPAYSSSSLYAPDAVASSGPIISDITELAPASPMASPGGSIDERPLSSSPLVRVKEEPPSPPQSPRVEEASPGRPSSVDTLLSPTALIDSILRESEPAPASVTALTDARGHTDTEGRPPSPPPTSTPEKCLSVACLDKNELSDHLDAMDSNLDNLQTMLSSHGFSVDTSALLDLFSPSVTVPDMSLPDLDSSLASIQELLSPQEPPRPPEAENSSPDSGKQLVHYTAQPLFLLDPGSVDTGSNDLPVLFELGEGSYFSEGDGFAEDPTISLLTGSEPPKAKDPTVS
ELF4, sequence (Q99607 whole entry): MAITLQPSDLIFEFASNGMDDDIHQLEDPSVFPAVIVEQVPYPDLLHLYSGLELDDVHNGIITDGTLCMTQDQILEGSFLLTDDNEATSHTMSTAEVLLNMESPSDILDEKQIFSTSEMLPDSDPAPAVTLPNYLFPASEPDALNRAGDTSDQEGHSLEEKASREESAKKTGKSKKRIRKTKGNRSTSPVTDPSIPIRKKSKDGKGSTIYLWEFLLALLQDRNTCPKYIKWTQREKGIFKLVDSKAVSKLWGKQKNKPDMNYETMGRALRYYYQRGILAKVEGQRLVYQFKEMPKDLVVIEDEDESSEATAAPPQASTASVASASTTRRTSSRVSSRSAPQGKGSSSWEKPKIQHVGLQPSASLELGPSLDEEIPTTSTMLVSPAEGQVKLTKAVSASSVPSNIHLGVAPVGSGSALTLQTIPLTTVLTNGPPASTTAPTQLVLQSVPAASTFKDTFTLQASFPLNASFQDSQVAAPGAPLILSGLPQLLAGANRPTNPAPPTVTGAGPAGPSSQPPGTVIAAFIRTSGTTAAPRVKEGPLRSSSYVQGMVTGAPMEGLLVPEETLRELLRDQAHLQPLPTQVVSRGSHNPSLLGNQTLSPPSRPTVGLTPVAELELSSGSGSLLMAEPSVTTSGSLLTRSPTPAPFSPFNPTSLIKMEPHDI

Sequence: CAGACT
- binding signal (ELK1): 1.01 fold enrichment (6-mer frequency, TF over GST control)
- binding signal (GABPA): 1.06 fold enrichment (6-mer frequency, TF over GST control)
- binding signal (ELF1): 1.02 fold enrichment (6-mer frequency, TF over GST control)
- binding signal (EHF): 1.05 fold enrichment (6-mer frequency, TF over GST control)
- binding signal (FEV): 1 fold enrichment (6-mer frequency, TF over GST control)
- binding signal (HSF1): 1.06 fold enrichment (6-mer frequency, TF over GST control)
- binding signal (SPIC): 1.05 fold enrichment (6-mer frequency, TF over GST control)
- binding signal (ELF4): 1.07 fold enrichment (6-mer frequency, TF over GST control)
- binding signal (ETV2): 1.04 fold enrichment (6-mer frequency, TF over GST control)
- binding signal (ELF3): 1.04 fold enrichment (6-mer frequency, TF over GST control)
- binding signal (ETV1): 1.05 fold enrichment (6-mer frequency, TF over GST control)
- binding signal (ETV3): 1.01 fold enrichment (6-mer frequency, TF over GST control)
